Measured values from PubChem BioAssay AID841 (Emory University Molecular Libraries Screening Center, 2007).
The whole screen tested about 140,000 compounds, of which about 2,100 (1.5%) were called active. No stated cut-off is given here; in the data, active means protection mostly above about 24% (no sharp cut-off); inactive means mostly below about 26%. Only a selection was taken, and actives are over-represented in it overall.

experiment: blockers of measles virus-induced cell death – single point, MLSMR library, absorbance, measles RdRp inhibitor project, primary screen (AID 841); conditions: Measles virus-infected cells, CPE protection, at 4 µM, stronger effect = higher value

Row | SMILES | protection (pct of control)
1 | O=C(COC(=O)/C=C/c1nc2ccccc2s1)Nc1ccccc1Oc1ccccc1 | 1.41% (inactive)
2 | CCNC(=S)N1CCN(c2ncccn2)CC1 | 20.9% (active)
3 | Cc1cc(C)c(NC(=O)CS(=O)CC(=O)Nc2cccnc2)c(C)c1 (configuration not stated) | 56.7% (active)
4 | CCC(=O)Nc1cccc(NC(=O)c2cccnc2)c1 | 5.87% (inactive)
5 | Cc1ccc2nsnc2c1NC(=O)c1ccccc1[N+](=O)[O-] | 5.19% (inactive)
6 | Cc1nn(Cc2ccc(F)cc2)c(C)c1NC(=O)c1cccnc1Cl | 10.5% (inactive)
7 | CCOC(=O)NCc1ccc2c(c1)OCO2 | 22% (inactive)
8 | N#CCSc1nc2c(c(=O)n1Cc1ccccc1)C1(CCCC1)Cc1ccccc1-2 | 1.58% (inactive)
9 | CC(=O)c1sc2nc(SCC(=O)N3CCCCC3)[nH]c(=O)c2c1C | 61.4% (active)
10 | Cc1ccc(C)c(NC(=O)CSc2nc3c(oc4ccccc43)c(=O)n2-c2ccccc2)c1 | 11.7% (inactive)
11 | CC(=O)c1ccc(N2CCN(C(=O)c3ccc4nc[nH]c4c3)CC2)cc1 | 20.3% (inactive)
12 | O=S(=O)(/N=C(/Nc1ccccc1)c1ccccc1)c1cccs1 | 4.51% (inactive)
13 | O=C(NCC1CCCO1)c1ccc2ccccc2n1 (configuration not stated) | 9.11% (inactive)
14 | Cc1ccc(-c2nn(-c3ccccc3)cc2/C=N/NC(=O)c2ccc3c(c2)OCO3)cc1 | 11.1% (inactive)
15 | COC(=O)c1ccccc1NC(=O)CSc1nnnn1C | 30.8% (inactive)
16 | Cc1ccc(NC(=O)CSCC(=O)NC2CCCCC2)cc1 | 36.4% (inactive)
17 | Cc1nn(C)cc1CNC(=O)Nc1ccc(Cl)cc1 | 8.21% (inactive)
18 | Cc1ccc(C)c(NC(=O)CSc2nnc(Cc3cccn3C)n2-c2ccc(F)cc2)c1 | 21.3% (inactive)
19 | CCCCOc1ccc(NC(=O)[C@@H]2CCCN2C(=O)C2CCN(S(=O)(=O)c3ccc(C)cc3)CC2)cc1 | 12.8% (inactive)
20 | Oc1ccccc1/C=N/n1c(-c2cccs2)n[nH]c1=S | 36.6% (active)
21 | Cc1cccc(-n2c(N)cc(=O)nc2SC(C)C(=O)NC2CCCCC2)c1 (configuration not stated) | 20.2% (inactive)
22 | CCCc1cc(-c2n[nH]c(=S)n2Cc2ccccc2)cs1 | 18% (inactive)
23 | O=C(CN1C(=O)c2cccc3cccc(c23)C1=O)N1CCCCC1 | 4.32% (inactive)
24 | CCc1cc(C(=O)OC)c(NC(=O)CC2Sc3ccc(C(F)(F)F)cc3NC2=O)s1 (configuration not stated) | 11.3% (inactive)
25 | Cc1ccc(-c2nc3ccccc3[nH]2)cc1NC(=O)c1sc2ccccc2c1Cl | 80.8% (active)

Row | SMILES | protection (pct of control)
26 | CN1CCN(S(=O)(=O)c2ccc(NC(=S)NC(=O)C3CC3)cc2)CC1 | 7.47% (inactive)
27 | Cc1nn(-c2ccccc2)c(Cl)c1/C=C/C(=O)c1ccc(O)cc1 | 21.9% (inactive)
28 | Cc1ccccc1C(OCC(O)CN1CCCCC1CCO)c1ccccc1 (configuration not stated) | 4.74% (inactive)
29 | Cc1ccc(NC(=O)CN(C)Cc2ccc(F)cc2)c([N+](=O)[O-])c1 | 64.2% (active)
30 | CCC(=O)Nc1sc(C(=O)N2CCCCC2)c(C)c1C#N | 34.3% (active)
31 | CCc1ccc(Oc2coc3cc(OC(=O)c4cc5ccccc5oc4=O)ccc3c2=O)cc1 | 5.53% (inactive)
32 | COC(=O)[C@H](Cc1ccccc1)NC(=O)N1CC(C)OC(C)C1 (some centres not stated) | 13.1% (inactive)
33 | CC(=O)Nc1ccc(NC(=O)c2sc3nc4c(c(-c5ccc(C)cc5)c3c2N)CCC4)cc1 | 9.68% (inactive)
34 | Cn1c2c(c(=O)n(C)c1=O)[C@@H]1c3c(ccc4ccccc34)OC[C@@H]1CO2 | 38.9% (active)
35 | CCn1nc(C(=O)OCC(=O)N2c3ccccc3CC2C)c2ccccc2c1=O (configuration not stated) | 10.5% (inactive)
36 | O=C1CCCC2=C1C(c1ccccc1)n1c(s/c(=C/c3cccc(F)c3)c1=O)=N2 (configuration not stated) | 48.1% (active)
37 | Cc1cccc(-n2c(SCC(N)=O)nc3c(c2=O)C2(CCCCC2)Cc2ccccc2-3)c1 | 29.9% (active)
38 | O=C(CN1CCOCC1)N1CCCc2c1c(=O)oc1ccc(OCc3ccccc3)cc21 | 20.5% (active)
39 | CC1(C)C=C2[C@H]3CC[C@@H]4[C@@]5(C)CCC(=O)C(C)(C)[C@@H]5CC[C@@]4(C)[C@]3(C)CC[C@@]2(C(=O)O)CC1 | 44.7% (active)
40 | C/C(CC(=O)Nc1cccc(F)c1)=N\NC(=O)C(=O)NC1CCCCC1 | 2.76% (inactive)
41 | CCOc1cc(C2C(C(=O)OC)=CN(C3CCCC3)C=C2C(=O)OC)cc(Br)c1O | 8.51% (inactive)
42 | CCOc1ccc(NC(=O)c2ccc(CSc3nnnn3C)cc2)cc1 | 10.1% (inactive)
43 | COc1ccc(CCNC(=O)COC(=O)C2CCCCC2)cc1 | 7.59% (inactive)
44 | CCOc1ccc(/C=N/NC(=O)C(C)Sc2ccccn2)cc1OCC (configuration not stated) | 3.61% (inactive)
45 | Cc1ccc(S(=O)(=O)N2CCCC2C(=O)OCc2nc3sc(C)c(C)c3c(=O)[nH]2)cc1 (configuration not stated) | 4.09% (inactive)
46 | COc1cc(C2C(N3C(=O)c4ccccc4C3=O)C(=O)N2c2ccc(C)c(C)c2)cc(OC)c1OC (configuration not stated) | 9.11% (inactive)
47 | CCCN(CCC)c1c([N+](=O)[O-])c(=O)oc2ccccc12 | 2.94% (inactive)
48 | Cc1ccnc(N2CCCC(C(=O)Nc3cc(F)ccc3C)C2)n1 (configuration not stated) | 46.4% (active)
49 | CSCc1cc(N(C)C)nc(SCc2ccc(Cl)cc2Cl)n1 | 3.22% (inactive)
50 | CCOC(=O)c1c(NC(=O)Cn2nc(C(F)(F)F)cc2C)sc2c1CCC2 | 20.5% (inactive)

Row | SMILES | protection (pct of control)
51 | O=[N+]([O-])c1ccccc1SNc1ccccn1 | 4.84% (inactive)
52 | Cc1ccc(/C=N\n2c(-c3ccccc3)n[nH]c2=S)s1 | 8.39% (inactive)
53 | CCNC(=S)N1CCN(C(=O)c2ccco2)CC1 | 9.63% (inactive)
54 | Cc1ccc(-c2nc3ccccc3[nH]2)cc1N | 6.87% (inactive)
55 | COc1ccc(/C=C/C(=O)Nc2ccc3c(c2)OCCO3)cc1OC | 18.3% (inactive)
56 | O=C(/C=C/c1ccc2c(c1)OCO2)NCc1ccc(F)cc1 | 5.86% (inactive)
57 | Cc1ccc2nc(SCc3cn4c(C)cc(C)nc4n3)[nH]c2c1 | 15.7% (inactive)
58 | CN(c1ccccc1)S(=O)(=O)c1cccc(NC(=O)Cc2c(F)cccc2Cl)c1 | 5.27% (inactive)
59 | O=C(CCSCCc1ccccn1)Nc1nccs1 | 45.9% (active)
60 | CCc1ccc2nc3sc(C(=O)Nc4nnc(CC)s4)c(N)c3cc2c1 | 1.37% (inactive)
61 | CC(=O)N1C(C)c2ccccc2C(C)(C)CC12CCCCC2 (configuration not stated) | 1.83% (inactive)
62 | CCCc1cc(=O)n2[nH]c(SCc3ccccc3)nc2n1 | 90% (active)
63 | COc1cc2c(cc1/C=C1/NC(=O)N(c3ccccc3)C1=O)OCO2 | 22.7% (inactive)
64 | Cc1nc2ccccc2c2oc(C(=O)NCC3CCCO3)cc12 (configuration not stated) | 13.5% (inactive)
65 | CC(C)C(=O)Nc1ccc(C(=O)NNC(=O)c2cccs2)cc1 | 6.3% (inactive)
66 | Cc1cc(C)c(S(=O)(=O)c2ccccc2)c(OC(=O)c2c(F)cccc2Cl)n1 | 38.9% (active)
67 | CCCCOc1ccc(CSC(=N)N)cc1[N+](=O)[O-] | 23.1% (inactive)
68 | O=C(CN1CCCCC1)N1c2ccccc2Sc2ccc(C(F)(F)F)cc21 | 5.95% (inactive)
69 | Cc1nn(Cc2ccc(Cl)cc2)c(Cl)c1/C=N/NC(=O)c1cccnc1 | 11.1% (inactive)
70 | Cc1ccc(C(C)(C)C)c(OCCCCN2CCCC2)c1 | -0.18% (inactive)
71 | Cc1ccc(NC(=S)N2CCN(c3ncccn3)CC2)cc1C | 12.6% (inactive)
72 | COc1ccccc1Nc1ncnc2c1oc1ccccc12 | 44.3% (active)
73 | Cc1cc(C)cc(OCC(=O)NNC(=O)CCN2C(=O)c3ccccc3C2=O)c1 | 9.19% (inactive)
74 | O=C(COc1ccc([N+](=O)[O-])cc1)Nc1ccc(N2CCCC2)cc1 | 18.8% (inactive)
75 | Cc1cc(Cl)ccc1OCCCC(=O)NCc1ccncc1 | 6.27% (inactive)

Row | SMILES | protection (pct of control)
76 | CCCC(C)C(=O)OCC(=O)Nc1c(Br)cc(C)cc1Br (configuration not stated) | 5.66% (inactive)
77 | CC(C)NC(=S)N1CCN(S(C)(=O)=O)CC1 | 39.7% (inactive)
78 | CCOc1cc(C(=O)Nc2ncccn2)cc(OCC)c1OCC | 2.67% (inactive)
79 | O=C(C/C(=N\NC(=O)c1ccccc1Br)C(F)(F)F)c1cccs1 | 9.78% (inactive)
80 | Cc1ccccc1C(CC(=O)c1cccs1)C(C#N)C#N (configuration not stated) | 1.36% (inactive)
81 | COC(=O)c1ccc(NCC(=O)c2ccccc2)cc1 | 2.68% (inactive)
82 | FC(F)(F)c1nnc2ccc(N3CCN(c4ccccc4)CC3)nn12 | 1.66% (inactive)
83 | CC(Oc1ccccc1F)C(=O)NN (configuration not stated) | 17.6% (inactive)
84 | Cc1ccccc1C(OCCN(C)C)C1CCCCC1 (configuration not stated) | 53.1% (active)
85 | O=C(C(Cl)Cl)N1CCN(c2ccccn2)CC1 | 29.5% (active)
86 | N=C(N)SCc1cccc2ccccc12 | 32.9% (inactive)
87 | COc1cc(/C=N/n2c(C)n[nH]c2=S)ccc1OCc1ccccc1 | 79.2% (active)
88 | COc1ccc(-c2csc(NC(=O)CCCc3cccs3)n2)cc1 | 37.9% (inactive)
89 | CCOc1ccc(Nc2nc(Cc3nnc(SCC(=O)NC4CCCC4)n3C)cs2)cc1 | 4.14% (inactive)
90 | CCCCOc1ccc(C(=O)NN2CCN(C)CC2)cc1 | 24.4% (inactive)
91 | CCc1nc(Nc2ccc3nccnc3c2)c2oc3ccccc3c2n1 | 5.78% (inactive)
92 | CCN(CC)C(=O)c1sc(NC(=O)c2ccco2)c(C#N)c1C | 10.4% (inactive)
93 | Cc1ccccc1N(C(=O)Cc1cccs1)C(C(=O)NC1CCCCC1)c1cn(C)nc1C (configuration not stated) | 20.1% (inactive)
94 | Cc1ccc(SCC(=O)Nc2ccc3c(c2)OCCO3)cc1 | 26.6% (active)
95 | O=C(O)c1ccc2c(c1)C(=O)N(NC(=O)c1ccc(O)cc1)C2=O | 16.8% (inactive)
96 | COc1ccc(Cl)cc1C(=O)NCC#N | 16.7% (inactive)
97 | O=C(Nc1cccc(NC(=O)N2CCN(c3ccccc3)CC2)c1)N1CCN(c2ccccc2)CC1 | 27.8% (inactive)
